According to the supplement of paper PMC6555819:

Experiments:
Test in all cases: PBM binding z-score (relative to random genomic background probes); higher = stronger binding; sequences stand for … in GC…GCGATTGACAGCGTAGAATGAAGG
[1] = tested on: RARb homodimer (NR concentration 270 nM)
How it was run: (§1)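 Binding z-scores take random background probes as their reference. They come from custom Agilent 4×180K protein-binding microarrays incubated 1 h with ligand-free nuclear receptor dimers, with antibodies against each partner (one per run) detecting binding. Scanned fluorescence was regression-normalized.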

[2] = tested on: RARg:RXRa (NR concentration 270 nM, RXRa partner concentration 90 nM)
How it was run: as §1

[3] = tested on: RARg homodimer (NR concentration 270 nM)
How it was run: as §1

[4] = tested on: RXRa DBDmut IVT, anti-RXR (DBD mutation: RXRa K156A/R161A, NR concentration 90 nM)
How it was run: as §1

[5] = tested on: RXRa homodimer (NR concentration 180 nM)
How it was run: as §1

[6] = tested on: THRa:RXRa (NR concentration 90 nM, RXRa partner concentration 90 nM)
How it was run: as §1

[7] = tested on: THRa homodimer (NR concentration 90 nM)
How it was run: as §1

[8] = tested on: VDR homodimer (NR concentration 270 nM)
How it was run: as §1

Sequence	PBM binding z-score [1]	PBM binding z-score [2]	PBM binding z-score [3]	PBM binding z-score [4]	PBM binding z-score [5]	PBM binding z-score [6]	PBM binding z-score [7]	PBM binding z-score [8]
AGTCAAAGTTCCTCTAGGTAACGTAAGATATGCT	-0.0173	0.433	0.491	0.711	0.183	1.23	-0.0927	0.297
AGTTAAAGTTCAGGACGAGGTAACGTAAAGCACG	3.04	4.5	4.39	3.27	2.72	3.85	1.96	2.43
ACTCGTTGGTCAGCTGAGGTCACACACAATTCGG	4.41	4.16	4.25	1.3	4.06	5.18	5.14	3.72
CGAACGAGGGCATGAGTTTATAGCAAATGCCGAT	1.15	1.31	1.81	3.01	1.07	1.42	0.067	4.17
CGTCCAAGGTCAGCAGGTCCGTGAAAGCGACGTG	4.13	5.15	5.97	2.96	3.76	3.59	1.92	2.71
ATCTCTAGGTAATAAGTTCAGTGAAAGAGAGGAC	2.13	1.53	1.59	1.23	0.755	1.64	1.31	2.41
CCTACTGGGCCATTCAGAGGTCATTGAGCATATG	4.08	4.6	3.1	0.996	3.54	3.27	1.22	3.44
GCGACGGGGGCATCAGCAGGTTACCATAACTTAA	2.43	5.01	2.7	3.03	3.26	3.25	1.61	1.88
CTCGAAAGGTCGGTTGAGGTGAATATACGGATAA	2.32	2.98	2.77	0.545	2.5	5.06	1.58	0.52
CGAACGAGGGCTTGAGTTGATAGCAAATGCCGAT	-0.757	-0.238	-0.288	0.344	-0.152	-0.359	-0.618	-0.163
TAACCAAGGTGAAAGGTCGTTGATGCACGCCTTG	2.82	4.47	2.52	0.794	6.28	3.33	0.878	1.5
ATCTCTATGTAAAGATAGTTCAGTGAATGCAAAT	0.692	0.486	0.571	0.0227	0.467	0.271	-0.195	0.366
CCAGACAGGTGAGAAAGTAACTCAGCCTCGATTA	0.0469	0.0483	0.249	0.169	0.0557	-0.0555	-0.123	-0.255
CCTTACGGGTCAAGGTTATGGCACGGGTGGTACG	3.66	5.06	4.67	1.1	5.31	3	0.804	1.45
TAGCCTAGGTCATTGAGGGGCCAGTATAGAAAGC	2.97	5.82	4.34	1.59	2.82	3.05	0.714	1.16
TCAGACAGGTCAAGGTAACTCAGGTACGCAGTCG	3.61	4.57	4.8	2.07	4.44	3.33	1.49	0.989
CGTCCAGGGTCAAGGTCAGTGAAAGAGACTCGAA	4.96	6.51	6.69	2.77	6.61	4.19	2.79	2.98
TCTAGTTGGTCCAAGGTCACACACTCGAAATGCG	4.11	4.07	3.8	2.01	4.39	4.31	4.14	3.22
ACAGGCAGGTGAGTGAAGGTAACTCAGCTGGACG	0.0493	-0.184	0.135	-0.851	0.135	1.31	-0.451	-0.884

Sequence	PBM binding z-score [1]	PBM binding z-score [2]	PBM binding z-score [3]	PBM binding z-score [4]	PBM binding z-score [5]	PBM binding z-score [6]	PBM binding z-score [7]	PBM binding z-score [8]
TTACCAAGGTGAAGGTCGTTCATCCCTCTGTAGA	2.21	1.63	1.5	0.548	1.75	2.62	1.08	1.1
CATACAGGGTCAGCTAGGCCGGAGTAGGGACGGC	3	4.28	4.35	1.18	3.93	2.78	0.818	0.84
TCTATTAGTTGAAGGGCAACCGGCGAGTCCGTTT	1.33	0.436	0.37	1.69	0.567	0.217	0.172	0.963
TTACCAAGGTGAGCTGAGGTCGTTCATCCAACTC	1.81	1.4	0.963	0.409	1.3	4.63	2.3	2.41
ATCTCTAGGTAAGACTCAGTTCAGTAAAGAACGC	0.871	0.41	0.438	0.632	0.0419	0.985	0.878	1.74
CCTTACGGGTGAAGGTTATAGCACGGGTGGTACG	0.868	0.873	0.868	-1.61	1.23	0.509	0.0246	-0.283
GAGACAGGGTCAGCTAGAGGCCAGAGTATGGAAA	3.05	6.57	4.77	1.03	4.3	3.06	0.161	0.581
CGTCCAAGGTCAGCAGGTCAGTCAAAGCGACGTG	5	6.35	7.05	2.69	4.85	3.74	2.35	2.03
ACTAGTTGGTCAGCTGAGGTCGCACACAATTCGG	2.35	1.52	1.76	0.828	1.46	4.25	2.58	1.32
ATCTCTAGGTTACCAAGTTCAGTGAATGCCGAAC	2.58	1.88	1.79	1.48	1.26	1.97	1.14	3.3
CAAACTAGGTCACAGAGGTCAAAGGCCGTGCGTA	5.17	7.3	7.71	3.23	8.06	4.42	2.89	6.86
TATACAGGGGCAAAGGCCAGAGTACGAATGTCGA	1.74	1.95	1.85	0.806	1.49	0.569	-0.328	0.679
ATCTCTAGGTAAAGTTCAGTAAAAGATCGATAGA	2.39	2.22	2.74	1.27	1.18	1.23	0.183	2.13
TAGCCTAGGTCATGGGGGCCAGTATAGTGTCGGC	3.76	4.91	4.98	0.677	3.54	3.64	2.29	1.94
CCAACTGGGGCAGAAAGGTTACCATACCATCCGG	2.5	1.72	1.37	-0.546	1.76	1.06	0.0988	-0.202
CCTACTGGGCCAAGGTCATTAATCAGTCAAAGCA	3.03	3.21	2.99	1.47	2.71	3.1	2.03	3.22
ACTATTGGTTGAGACGAGGGCAACCGATAGGTTG	1.15	0.833	0.715	0.116	0.596	2.69	0.731	1.02
GTACCAAGGTGAATAGTTCGTTGATGAGTAGGCG	1.71	1.94	1.34	-0.0101	0.854	1.39	0.601	0.698
TGATATAGGTAAATGCTAGGTGAAAGTCCGATCT	0.551	0.276	0.33	-0.331	0.453	1.18	0.59	-0.0449

Sequence	PBM binding z-score [1]	PBM binding z-score [2]	PBM binding z-score [3]	PBM binding z-score [4]	PBM binding z-score [5]	PBM binding z-score [6]	PBM binding z-score [7]	PBM binding z-score [8]
TCGAGTAGGTTACTAATGGGGCATTCAGCTTTCT	0.14	0.367	0.0579	0.272	0.291	-0.11	-0.967	-0.245
TTACCACGGTGAAAGGTCGTTGATGCACGCCTTG	1.77	2.34	1.01	0.51	3.04	1.69	0.129	1.53
TCTTGTAGATCAGCAGGATAAGAAAGCTGGCCAA	-0.798	-0.461	-0.47	0.379	-0.273	-0.557	-0.84	-0.775
TAGCCTAGGTCGTGGGCCAGTATACCACGCGAAC	0.693	0.842	0.996	-0.872	0.851	0.795	-0.254	-0.53
CAAACTTGGTCAAAGGTCAAAGTCGAGCCAACCA	4.86	7.37	6.36	1.58	8.93	3.89	0.672	2.28
CGTCGAAGTTCAACTAAGGTAACGTAAAGCACGC	2.89	3.53	3.67	3.86	2.69	4.97	2.11	2.88
CGTCAAAGTTCAACTAAGGTGACGTAAAGCACGC	4.55	5.96	6.76	4.56	5.33	5.17	1.95	4.18
AGTCAAAGTTCACTAGGTAACGTCAGATTCAGCT	3.86	5.2	5.98	4.32	4.31	1.96	0.43	3.7
TCATACAGGTAAACAGGTGAAAGTCCGTAAGTTA	1.16	0.793	0.447	1.62	1.12	1.05	0.697	0.33
CTACCAAGGTGAACAAGGTCGTTGTTTACTATTC	1.97	1.78	1.27	1.63	1.9	3.23	1.76	2.16
ATCTCTAGGTAAAAGGTCAGTGAATCCCGAGGAT	4.43	4.54	4.74	0.227	4.83	3.34	0.855	0.867
CCTCGGAGGATAACAGGAGGTCAGAGCTGCCAGA	2.61	2.32	2.11	-0.476	1.73	2.4	0.791	0.96
GCATATAGGTAATACAAGGTGCAAGTCCGATTGT	-0.0695	0.291	0.14	0.314	0.27	1.52	-0.516	0.533
AGAATGAGGATACCAAAGATCAGGGAAACGCTTG	-0.727	0.287	0.437	-0.419	0.36	1.5	0.171	-0.61
TAGCCTAGGTCTTGGGCCAGTATACCACGCGAAC	0.192	-0.191	-0.198	-0.835	-0.0837	0.0232	0.0319	-0.506
TCATATAGGTAAATGCTAGGTGAAAGACCGATCT	0.314	0.683	0.454	1.44	1.15	1.32	0.328	0.112
ACTTACGGGTCAACGAGGTTATAGCTCGCGTATA	3.51	5.67	5	2.85	5.91	4.18	1.02	3.7
CCTACTGGGCCACGAAAGTTCATTGATTCAGTGA	3.23	2.04	2.29	1.34	1.46	1.74	-0.104	4.01
